Results published in the supplement of paper PMC12340641.
Counter-ions that a name gives are not always drawn.

What was measured:
[1] = molecular target: IKZF1 (dCK*-IKZF1 fusion in HEK293FT) (UniProt Q13422); experiment: inhibition of IKZF1 HTRF signal (DMSO = 0%, pomalidomide 10 uM = 100%); higher = lower IKZF1 protein level; settings: compound concentration: 5 uM, overnight (~20 h)
In short: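 HEK293FT cells stably expressing a dCK*-IKZF1 fusion (2000/well, 384-well) were treated overnight at 37 °C with 5 μM compound in single wells. They were then lysed 30 min at room temperature, and lysate was incubated overnight with a commercial HTRF total-IKZF1 antibody kit. The time-resolved FRET ratio (665/620 nm) was background-subtracted. Percent inhibition of IKZF1 signal was normalised per plate to vehicle (0%) and a reference degrader (100%).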

HEK293FT dCK*-only = experiment: relative growth in counter assay (no AraC = 100%, AraC + DMSO = 0%); higher = more growth rescue independent of IKZF1; settings: compound concentration: 5 uM; AraC concentration: 0.3 uM; overnight pretreatment + 4 days AraC
In short: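 In 384-well plates, 300 HEK293FT cells per well expressing an engineered kinase construct alone got 5 μM compound 2 h after seeding. After overnight at 37 °C, 0.3 μM nucleoside suicide substrate plus medium was applied for 4 days. Counting of Hoechst 33342-stained nuclei by imaging on day 5 was normalised per plate, with 100% for no-substrate wells and 0% for substrate plus vehicle.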

HEK293FT dCK*-IKZF1 = experiment: relative growth recovery (pomalidomide 10 uM = 100%, DMSO = 0%); higher = more growth rescue (IKZF1 fusion degradation); settings: compound concentration: 5 uM; AraC concentration: 0.3 uM; overnight pretreatment + 4 days AraC
In short: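 HEK293FT cells stably expressing an engineered deoxycytidine kinase–IKZF1 fusion were seeded at 300 per well in 384-well plates and given 5 μM compound 2 h later. After overnight incubation at 37 °C, a nucleoside suicide substrate at 0.3 μM was added with medium for 4 days, and on day 5 Hoechst 33342-stained nuclei were counted by whole-well imaging. Growth recovery was normalised per plate between a reference degrader and vehicle, set to 100% and 0% respectively, and the values are means of duplicates run on different days.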

Sequence of IKZF1 (dCK*-IKZF1 fusion in HEK293FT) (Q13422 whole entry, looked up, the tested form may be a part): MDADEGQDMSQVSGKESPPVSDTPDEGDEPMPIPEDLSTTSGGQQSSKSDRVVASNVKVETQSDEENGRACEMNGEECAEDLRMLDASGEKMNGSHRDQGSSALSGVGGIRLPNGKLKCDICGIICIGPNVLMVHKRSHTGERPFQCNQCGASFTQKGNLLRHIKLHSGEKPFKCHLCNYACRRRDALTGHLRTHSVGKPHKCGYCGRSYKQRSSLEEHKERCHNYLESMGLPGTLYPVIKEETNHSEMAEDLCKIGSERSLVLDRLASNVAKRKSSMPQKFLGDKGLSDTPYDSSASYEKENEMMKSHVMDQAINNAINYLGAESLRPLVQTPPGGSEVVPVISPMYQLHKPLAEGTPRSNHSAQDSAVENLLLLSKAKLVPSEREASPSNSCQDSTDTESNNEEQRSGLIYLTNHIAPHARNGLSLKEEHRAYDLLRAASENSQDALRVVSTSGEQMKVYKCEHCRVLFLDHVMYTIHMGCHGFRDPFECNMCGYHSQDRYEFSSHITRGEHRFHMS

SMILES | inhibition of IKZF1 HTRF signal [1] | relative growth in counter assay (HEK293FT dCK*-only) | relative growth recovery (HEK293FT dCK*-IKZF1)
Clc1ccc(C(Cn2ccnc2)OCc2csc3c(Cl)cccc23)c(Cl)c1 (stereo unspecified) [Sertaconazole nitrate] | 20% | -1.47% | 3.33%
Clc1ccc(COC(Cn2ccnc2)c2ccc(Cl)cc2Cl)c(Cl)c1 (stereo unspecified) | -32.3% | -7.63% | -6.23%
COc1c(C)c2c(c(O)c1C/C=C(\C)CCC(=O)O)C(=O)OC2 | -27.2% | -31.1% | -11.7%
CCN(CC)CCNc1ccc(CO)c2sc3ccccc3c(=O)c12 [Hycanthone] | -30.4% | -31.9% | -12.3%
O=C(Nc1nc(-c2cc(Cl)cs2)c(N2CCN(C3CCCCC3)CC2)s1)c1cnc(N2CCC(C(=O)O)CC2)c(Cl)c1 [Avatrombopag] | -35.6% | -3.51% | 1.31%
C[C@H]1NCc2cc(-c3ccc4c(=O)c(C(=O)O)cn(C5CC5)c4c3OC(F)F)ccc21 [Garenoxacin (Mesylate hydrate)] | -29% | -3.04% | -1.59%
CCOC(=O)C1=C(C)NC(C)=C(C(=O)OC)C1c1cccc(Cl)c1Cl (stereo unspecified) | 18% | -9.69% | -1.19%
CCCCCCCCCCCCCCCC[N+](C)(C)CCN(Cc1ccc(OC)cc1)c1ncccn1 [thonzonium bromide] | 21% | -31% | -10.3%
Cc1noc(C)c1-c1ccc(-c2cc(C(N)=O)c(NC(N)=O)s2)c(O[C@H]2CCNC2)c1 | -26% | 4.03% | 3.93%
O=C1CC[C@H](N2Cc3cc(N4CCN(CC5CCN(c6ccc([C@@H]7c8ccc(O)cc8CC[C@@H]7c7ccccc7)cc6)CC5)CC4)ccc3C2=O)C(=O)N1 | -15.2% | 2.17% | 9.37%
CC1(C)Oc2ccc(C#N)cc2[C@@H](N2CCCC2=O)[C@@H]1O.CC1(C)Oc2ccc(C#N)cc2[C@H](N2CCCC2=O)[C@H]1O [levcromakalim] | -32.9% | 4.22% | -0.84%
CC(C)N(CCC(=O)c1ccc2ccccc2c1)Cc1ccccc1 | -41.5% | -2.68% | 0.035%
O=C1OCCN1/N=C/c1ccc([N+](=O)[O-])o1 | -32.5% | -3.23% | -3.37%
CN1CCCC(CC2c3ccccc3Sc3ccccc32)C1 (stereo unspecified) [metixene] | -23.4% | 2.04% | 1.64%
COc1cc([C@@H]2c3cc4c(cc3C(O[C@@H]3O[C@@H]5CO[C@@H](c6cccs6)OC5[C@H](O)[C@H]3O)C3COC(=O)[C@@H]32)OCO4)cc(OC)c1O (stereo partly specified) | 16.8% | -34.5% | -13.1%
O=C(OC)C1=C(C)NC(C)=C(C(OCCCN3CCC(C4=CC=CC=C4)(C5=CC=CC=C5)CC3)=O)[C@@H]1[C@]2=CC=CC([N+]([O-])=O)=C2 [dexniguldipine] | -24.7% | -15.1% | -5.83%
CCCCCCCCCCCCC[N+](C)(C)Cc1ccccc1 | 7.81% | -14.8% | -5.53%
CC[C@@]1(O)C(=O)OCc2c1cc1n(c2=O)Cc2cc3c(CN(C)C)c(O)ccc3nc2-1 [Topotecan (Hydrochloride)] | 1.64% | -36.8% | -15.9%
O=c1[nH]nc(Sc2ncc([N+](=O)[O-])s2)n1-c1ccc2c(c1)OCCO2 | -27.9% | -34.9% | -12.8%
CC[C@@]1(O)C(=O)OCc2c1cc1n(c2=O)Cc2cc3c(CN(C)C)c(O)ccc3nc2-1 [Topotecan HCl] | 54.2% | -34.6% | -13.3%
Clc1ccc(C(Cn2ccnc2)OCc2ccc(Sc3ccccc3)cc2)c(Cl)c1 (stereo unspecified) [Fenticonazole nitrate] | -51.2% | -4.73% | 0.87%
Cc1coc2c1C(=O)C(=O)c1c-2ccc2c1CCCC2(C)C [Tanshinone IIA (Tanshinone B)] | 18.3% | 5.29% | 0.345%
NC(=S)N/N=C/c1ncccc1N [Triapine] | -21.7% | -34.8% | -13%
O=c1c(-c2ccccc2)c1-c1ccccc1 [diphencyprone] | -25.4% | -31.8% | -11.2%
C=C1/C(=C\C=C2/CCC[C@]3(C)[C@@H]([C@H](C)CCCC(C)(C)O)CC[C@@H]23)C[C@@H](O)C[C@@H]1O [Calcitriol] | -12.4% | -0.18% | -0.98%
C=C1C(=O)O[C@@H]2[C@H]3O[C@]3(C)CC/C=C(\C)CC[C@@H]12 [parthenolide-(alternate-stereo)] | -27.7% | -34.4% | -12.4%
Cc1cc(/C=C2\SC(=O)N(c3ccccc3)C2=O)c(C)n1-c1cccnc1 | -32.6% | -4.98% | 0.895%
